Compound activity from PubChem.
HSV augment: increases HSV replication in cells | maximum fold increase | HSV replication augmentation in cells, fold increase | AID 1956 | 0.005% of 220,000 active; in the data active means maximum fold increase above about 1.5; tested in PC3 cells
Pf gametocyte: kills late stage P. falciparum gametocytes; P. falciparum stage V gametocytes, ATP luminescence, 24 h; inhibition, % at 10.9 µM; 0.065% of 150,000 active; AID 743093;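 active means inhibition above the mean plus 3 SD of compounds within the control limits, set per campaign, cut at about 38% in these data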;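 further: 0% = DMSO wells and 100% = medium only without gametocytes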
EP2 mod: modulators of human EP2 prostaglandin E2 receptor. EP2-expressing cells, cAMP HTRF FRET, PGE2 co-stimulation. induction, % at 25 µM. 0.83% of 260,000 active;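 active means compounds whose cAMP rise, as percent of the full-agonist control response, exceeds 60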;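 further: rat C6 glioma line stably carrying human EP2 under a CMV promoter; the protocol text gives 20 µM as final concentration; 100% = response of wells given 1 µM PGE2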
Target sequence (P43116 whole entry, looked up): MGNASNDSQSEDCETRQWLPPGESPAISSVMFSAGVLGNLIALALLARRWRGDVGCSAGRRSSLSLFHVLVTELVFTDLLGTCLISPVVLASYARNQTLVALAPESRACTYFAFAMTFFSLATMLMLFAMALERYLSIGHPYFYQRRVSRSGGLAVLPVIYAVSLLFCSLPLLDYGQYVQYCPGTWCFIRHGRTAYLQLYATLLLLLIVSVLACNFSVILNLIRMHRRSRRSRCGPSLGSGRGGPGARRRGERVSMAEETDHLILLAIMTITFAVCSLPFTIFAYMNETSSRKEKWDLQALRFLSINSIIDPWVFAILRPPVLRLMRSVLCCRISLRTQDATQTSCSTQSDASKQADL
EP2 antag: EP2 receptor (human) inhibition. P43116. C6 glioma cells expressing human EP2, cAMP TR-FRET; cells stimulated with saturating PGE2. inhibition, % at 25 µM. 0.52% of 260,000 active;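 active means percent inhibition above 40 after rounding to a whole number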;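 further: rat C6 glioma host cells with rolipram phosphodiesterase inhibitor present; the protocol text gives 20 µM as final concentration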
Furin inh: blocks human furin protease activity | P09958 | purified furin, fluorogenic substrate cleavage | inhibition, % at 20 µM or 30 µM | 0.061% of 220,000 active | AID 463115; in the data active means inhibition above about 25%
* marks the source's active call; other numbers are inactive results; i = inactive; . = no result given; ! = not confirmed by another sample. Most compounds without a hit are left out; they make up all but 1.4% or so of the library.

SMILES	HSV augment	Pf gametocyte	EP2 mod	EP2 antag	Furin inh
Cc1cc2ccccc2nc1SCC(=O)c1ccccc1	.	.	81*	9	.
CC(C)NCC(O)c1ccc(NS(C)(=O)=O)cc1 (centres undefined)	i	.	15	14	.
O=C(C[N+]1(c2ccccc2)CCOCC1)c1ccccc1	.	.	15	53*	.
Cc1ccsc1/C=C1\CCC(C2CCCC2)C1=O (centres undefined)	i	-29	21	5	-20
C[C@H](Oc1ccc(Oc2cnc3ccc(Cl)cc3n2)cc1)C(=O)O	.	.	9	46*	.
Cc1ccc(CCNC(=O)CCNS(=O)(=O)c2ccc3c(c2)oc(=O)n3C)cc1	i	.	-30	10	-3
Oc1ccc(-c2csc(-c3cccnc3)n2)c(O)c1	i	-2	-9	7	-24
CCOC(=O)c1cnc2ccc(OCC)cc2c1N1CCN(c2ccccc2OC)CC1	i	.	26	11	-18
CCc1ccc(NC(=O)Nc2c(C)n(C)n(-c3ccccc3)c2=O)cc1	i	0	-10	4	-10
CCOc1ccc(NC(=O)CSc2nc3ccccc3cc2C)cc1	.	.	14	13	.
O=C1CCCC(=O)C1CS(=O)(=O)c1ccccc1	i	39*	11	7	-25
Nc1nc(Cl)nc2c1ncn2[C@H]1C[C@H](O)[C@@H](CO)O1	i	.	-5	16	-11
c1ccc(-c2nnc(CN3CCN(C(c4ccccc4)c4ccccc4)CC3)o2)cc1	i	.	61*	10	-19
CCC(CC)c1nnc(NC(=O)CCCOc2ccccc2)s1	.	.	62*	9	.
CCC1=C(C)CN(C(=O)NCCc2ccc(S(=O)(=O)NC(=O)NC3CCC(C)CC3)cc2)C1=O (centres undefined)	i	.	.	14	.
COc1ccc([C@H](C)NC[C@H](O)c2ccc(O)c(NC=O)c2)cc1	i	.	81*	12	-36
COc1cccc(Nc2nc(NCC3CCCO3)c3ccccc3n2)c1 (centres undefined)	i	27	-54	53*	-20
Cc1ccc(-c2nc(C(Cl)Cl)c3ccccc3n2)cc1	i	-3	61*	10	-31
O=C(O)C[C@H](NC(=O)CP(=O)(O)O)C(=O)O.[NH-][C@@H]1CCCC[C@H]1[NH-].[Pt]	.	.	9	40*	.
COC(=O)COc1cccc2c(=O)n(CC(=O)N3CCC(C)CC3)ccc12	i	7	30	11	-19
CCOC(=O)c1cc2c(ccc3ccccc32)oc1=O	i	48*	-22	12	-129
CCOC(=O)c1c(/N=C/C2=C(O)CCCC2=O)sc(C)c1C	i	9	4	5	28*
Cc1cc(C(C)(C)C)oc1C(=O)OCC(=O)NC1CCCCC1	i	19	7	7	-29
O=C(O)c1ccc(Oc2ccccc2)o1	i	2	70*	4	-5
O=C1C(N2CCOCC2)=C(n2nnc3ccccc32)C(=O)c2ccccc21	i	.	-3	40*	-12
SMILES	HSV augment	Pf gametocyte	EP2 mod	EP2 antag	Furin inh
O=C(c1ccc(N2CCN(C3CC(=O)N(Cc4cccs4)C3=O)CC2)cc1)c1cccnc1 (centres undefined)	i	16	-44	8	-16
Cc1nc2c(-c3ccccc3)c(C)nn2c(C)c1CCC(=O)NC(C)CCc1ccco1 (centres undefined)	i	.	14	7	-11
CCOc1ccc(CN2C(=O)c3ccccc3C2C(=O)NCC2CCCO2)cc1 (centres undefined)	i	-3	-22	7	-19
O=c1[nH]cnc2c1sc1nc(-c3ccccc3)c3c(c12)CCCC3	i	-3	48	11	-14
CN(CC(=O)Nc1ccc(Cl)c(Cl)c1)C1CCCCC1	.	-6	.	.	.
CCC(C)Sc1nc2c(c(=O)[nH]c(=O)n2C)n1CC(O)COc1ccccc1C (centres undefined)	i	39*	19	2	-16
COc1ccccc1CN(Cc1nc2ccccc2c(=O)[nH]1)S(=O)(=O)c1ccc(C)cc1	i	.	61*	15	-14
c1ccc(B2OC[C@@H]3OB(c4ccccc4)O[C@H]([C@@H]4COB(c5ccccc5)O4)[C@H]3O2)cc1	.	.	13	41*	.
Cc1ccc2c(c1)N(Cc1ccccn1)C(=O)C(C)O2 (centres undefined)	i	13	11	6	-11
CN1CCN(CC(=O)N2c3ccccc3C(C)(c3ccccc3)CC2(C)C)CC1 (centres undefined)	i	.	19	9	-12
O=C(Nc1ccccc1Oc1ccccc1)C1CCCC1	i	-22	61*	7	8
CC(C)CNC(=O)COc1ccc(Sc2ccc(OCC(=O)NCC(C)C)cc2)cc1	i	-10	-24	3	-19
CCn1c(CCNC(=O)c2ccc(OC)cc2)nnc1SCc1ccc(Cl)cc1Cl	i	-2	3	8	-7
COc1ccc(/C=N/N2C(=O)c3ccccc3C2=O)cc1	i	57*	10	2	-12
N=C(N)c1ccc(-c2ccc(-c3ccc(C(=N)N)cc3)o2)cc1	.	.	-11	52*	.
CC(=O)[C@H]1CC[C@@H]2[C@]1(C)CC=C1[C@@]23C=C[C@@]2(C[C@H](O)CC[C@@]12C)[C@H](C(=O)O)[C@@H]3C(=O)O	.	.	34	41*	.
CCN(CC(=O)NC(C)(C)C)C(=O)COc1c(Cl)cc(Cl)c2ccc(C)nc12	i	3	-9	11	-11
CCN1/C(=C/c2ccc3cc(C)ccc3[n+]2CC)Sc2cc(C)c(C)cc21	.	1	-54	76*	-21
COCCCNCCCCOc1c(Cl)cc(C)cc1Br	i	.	-17	5	-4
CCOc1ccccc1NC(=O)c1nc(-c2ccccc2)oc1C	i	-14	63*	6	-31
CCCC(c1cc(C(C)(C)C)c(O)cc1C)c1cc(C(C)(C)C)c(O)cc1C	.	.	26	64*	.
Cc1ccc(CN2CCN(Cc3ccc(O)cc3)CC2CCO)o1 (centres undefined)	i	-19	5	2	-12
CCCn1c(SCC(=O)Nc2ccccc2N2CCCCC2)nc2c1c(=O)n(C)c(=O)n2C	i	.	78*!	22	-22
COc1ccccc1NC(=O)N(Cc1ccccc1)c1ccccn1	i	.	61*	-3	-15
CCN(CC)C(=O)c1sc2[nH]c(=S)n(-c3ccccc3)c(=O)c2c1C	i	-10	61*	10	-7
SMILES	HSV augment	Pf gametocyte	EP2 mod	EP2 antag	Furin inh
CC(C)Oc1ccc(C2CC(=O)N(c3ccc(C(=O)O)cc3)C2=O)cc1 (centres undefined)	i	8	8	5	-29
c1ccc(-c2nc3ccccc3c3nc4ccccc4n23)cc1	i	-19	64*	7	-17
CCNC(=S)N(CCN(C)C)Cc1cc2cc(CC)ccc2[nH]c1=O	.	.	63*	9	.
S=C(NCc1ccco1)NCC(c1ccco1)N1CCCCC1 (centres undefined)	i	.	-8	3	-36
COc1cc(C2C(C(C)=O)=C(O)C(=O)N2CC#N)ccc1O (centres undefined)	.	.	-3	13	.
Cc1cc(OCc2nc(N)nc(N)c2-c2ccc(Cl)c(Cl)c2)ccc1[N+](=O)[O-]	.	.	-35	68*	.
CC[n+]1c(/C=C2\Sc3ccccc3N2C)ccc2cccc(C)c21	.	21	-28	107*	22
